SMARCA2 activ: SMARCA2 function activation, primary screen | 370,000 tested, 1% active | MG213 cells, MMTV-luciferase reporter, dexamethasone, overnight | activation, % at 9.1 µM; in the data active = activation above about 7.8%;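 also: 0% = vehicle wells and 100% = reference activator wells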
Gli-Sufu antag: antagonists of Gli-Sufu signaling | 340,000 tested, 0.74% active | Sufu-KO-LIGHT fibroblasts, Gli luciferase reporter luminescence | AID 588413 | inhibition, % at 5 µM;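 active = inhibition above about 55%, limit read from the data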;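 also: 0% = DMSO-treated cells and 100% = wells with medium but no cells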
Jurkat NFkB inh: lowers PMA/ionomycin-induced NF-kB signal in Jurkat cells; PMA/ionomycin-induced NF-kB luciferase reporter, luminescence; inhibition, % at 4 µM; 330,000 tested, 0.53% active; AID 435003; in the data active = inhibition above about 50%
esBAF inh: SWI/SNF esBAF complex inhibition. reporter increase, % at 12.5 µM. 350,000 tested, 2% active. AID 602393. mouse ES cells, Bmi1-luciferase knock-in reporter, 24 h; 100% = twice the neutral-well signal; in the data active = activation above about 40%; inconclusive = no clear call, values can overlap the other calls;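 also: 0% = median of the plate's neutral control wells and 100% = double that signal; a rise in the Bmi1 reporter signal indicates esBAF inhibition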
697 NFkB inh: inhibitors of the PMA/ionomycin-induced NF-kB reporter in 697 B cells; 697 B-cell NF-kB luciferase reporter, 16 h; inhibition, % at 4 µM; 330,000 tested, 0.33% active; in the data active = inhibition above about 35%
* hit, by the source's call. Most compounds without a hit are left out; they make up all but 3.3% or so of the library.

`CCCCCn1c(=O)[nH]c2cc(C(=O)NCc3ccc4c(c3)OCO4)ccc2c1=O` gave SMARCA2 activ -1.5, Gli-Sufu antag 12.5, Jurkat NFkB inh 7.4 and 697 NFkB inh 14.5.
Screening COC(=O)c1ccc(NC(=O)CSc2nccn2CCc2ccccc2)cc1 returned SMARCA2 activ 1.7, Gli-Sufu antag -13.6, Jurkat NFkB inh -14.8, esBAF inh 45.8* and 697 NFkB inh -0.7.
COc1ccc(NC(=S)Nc2cc(C)ccn2)c(OC)c1 was read as SMARCA2 activ 7.1, Gli-Sufu antag 4.4, Jurkat NFkB inh -136.7, esBAF inh 67.6* and 697 NFkB inh -182.4.
Screening O=C(C[C@@H]1CC[C@@H](NC(=O)Nc2ccc(F)cc2)[C@H](CO)O1)NCc1ccccn1 returned esBAF inh -2.0.
Cc1cccn2c(=O)c3cc(C(=O)NCc4ccco4)c(=N)n(C4CCCCC4)c3nc12 was read as Gli-Sufu antag 44.5, Jurkat NFkB inh 17.0, esBAF inh 0.7 and 697 NFkB inh -13.5.
Screening CCCC(=O)Nc1ccc(N2CCN(S(C)(=O)=O)CC2)cc1 returned SMARCA2 activ 8.4*, Gli-Sufu antag -2.0, Jurkat NFkB inh -8.7 and 697 NFkB inh -16.3.
O=C(Nc1ccc(F)c(Cl)c1)c1ccc2sc([C@H]3C[C@H](O)[C@@H](CO)O3)nc2c1 was read as SMARCA2 activ -4.7 and esBAF inh 62.2*.
For C/C(=N/N=C(/C)c1cccs1)c1cccs1 the results were SMARCA2 activ 1.8, Gli-Sufu antag -43.0, Jurkat NFkB inh -86.2, esBAF inh 47.6* and 697 NFkB inh -116.6.
Screening Cc1cccc(-c2nc(NCCCN3CCOCC3)c3ccccc3n2)c1 returned SMARCA2 activ 1.4, Gli-Sufu antag 4.9, Jurkat NFkB inh -22.2, esBAF inh 16.2 and 697 NFkB inh -12.1.
`Cc1ccc(-c2nc3ccc(Cl)cn3c2Cc2cccc(Cl)c2)cc1` gave SMARCA2 activ 1.2 and esBAF inh 49.8*.
`C=CCN(C(=O)C1CC(=O)N(C2CCCC2)C1)c1nc(-c2ccc(S(C)(=O)=O)cc2)cs1` (stereo not drawn) gave SMARCA2 activ -2.8, Gli-Sufu antag 8.6, Jurkat NFkB inh -59.4, esBAF inh 53.9* and 697 NFkB inh -13.0.
`COc1ccc(CCNC(=O)c2nonc2N)cc1` gave SMARCA2 activ 1.1, Gli-Sufu antag -34.0, Jurkat NFkB inh -26.6, esBAF inh 47.7* and 697 NFkB inh -3.9.
`O=C(CCN1C(=O)/C(=C/c2ccc(Cl)cc2)SC1=S)Nc1cccc(C(=O)O)c1` gave SMARCA2 activ -2.4, Gli-Sufu antag 3.8, Jurkat NFkB inh 23.2, esBAF inh -5.9 and 697 NFkB inh 13.4.
CN(C)CC(=O)Nc1ccc2c(c1)[C@@H]1C[C@@H](CC(=O)N3CCc4ccccc4C3)O[C@@H](CO)[C@@H]1O2 was read as esBAF inh 3.4.
Screening COC(=O)Cn1c2ccccc2c2nc3ccccc3nc21 returned SMARCA2 activ 0.9, Jurkat NFkB inh -6.5, esBAF inh 50.4* and 697 NFkB inh -23.4.
CCC(=O)N1[C@H](CN(C)C(C)=O)[C@@H](c2ccc(-c3ccccc3)cc2)[C@@H]1CO was read as esBAF inh -2.6.
`CCCCN=C1NN=C(c2ccc3c(c2)OCCO3)CS1` gave SMARCA2 activ 0.6, Gli-Sufu antag -27.4, Jurkat NFkB inh -33.6 and 697 NFkB inh -73.6.
O=C(Nc1ccc(F)c(Cl)c1)c1csc(COCCO)n1 was read as SMARCA2 activ 2.4 and esBAF inh 50.9*.
`CC(C)c1ccc(OCc2ccc(C(=O)N(C)C)o2)cc1` gave SMARCA2 activ 6.8, Gli-Sufu antag -78.3, Jurkat NFkB inh -67.3, esBAF inh 57.0* and 697 NFkB inh -142.4.
Screening CCCn1cnc2cc(NCc3cccc(OC)c3O)ccc21 returned SMARCA2 activ 5.9, Gli-Sufu antag -2.0, Jurkat NFkB inh -18.9, esBAF inh 55.6* and 697 NFkB inh -1.1.
COc1ccc(/C=C2\CCc3ccccc3C2=O)cc1OC was read as SMARCA2 activ 1.8, Gli-Sufu antag -19.7, Jurkat NFkB inh 0.2, esBAF inh 39.8 and 697 NFkB inh -86.9.
O=C(c1ccncc1)N1C[C@H]2[C@@H](c3ccccc31)[C@@H](CO)N2C(=O)c1ccncc1 was read as esBAF inh 2.4.
`COc1ccc(S(=O)(=O)Nc2cccc3c2O[C@H](CN(C)C(=O)Nc2cccc4ccccc24)[C@@H](C)CN([C@H](C)CO)C3=O)cc1` gave esBAF inh 1.7.
`O=C(CCCn1c(=O)oc2ccccc21)Nc1ccccc1` gave SMARCA2 activ 0.3, Gli-Sufu antag -0.3, Jurkat NFkB inh -18.4, esBAF inh 50.9* and 697 NFkB inh -9.8.
COc1ccc(S(=O)(=O)N2CCCCN3[C@@H](CO)[C@H](c4ccc(C#CC(C)C)cc4)[C@@H]3C2)cc1 was read as esBAF inh -8.3.
CC1=C(C(=O)Nc2ccc(CC(=O)NCc3ccccc3C)cc2)SCCO1 was read as SMARCA2 activ 1.9, Gli-Sufu antag -43.3, Jurkat NFkB inh 9.7, esBAF inh 49.0* and 697 NFkB inh -10.1.
Screening COc1ccc(C(=O)Cc2cc3ccccc3oc2=O)cc1 returned SMARCA2 activ 3.5, Gli-Sufu antag -48.0, Jurkat NFkB inh -54.1, esBAF inh 56.0* and 697 NFkB inh -46.1.
For CC(=NNC(=S)N1CCN(c2ccccn2)CC1)c1ccccn1 the results were SMARCA2 activ -1.0 and Gli-Sufu antag 9.2.
COc1ccccc1Oc1ncnc2c1cnn2-c1ccccc1 was read as SMARCA2 activ 2.9, Gli-Sufu antag -59.3, Jurkat NFkB inh -46.1, esBAF inh 73.3* and 697 NFkB inh -69.6.
`Cc1noc(C)c1NC(=O)Nc1ccc2c(c1)C(=O)N([C@@H](C)CO)C[C@H](C)[C@@H](CN(C)S(=O)(=O)c1ccc(F)cc1)OCCCC[C@H](C)O2` gave esBAF inh -3.4.
`N#CCCN1CCN(C(=S)c2ccc(-c3ccc(Cl)c(Cl)c3)o2)CC1` gave SMARCA2 activ 2.5, Gli-Sufu antag 5.8, Jurkat NFkB inh -3.8, esBAF inh 45.6* and 697 NFkB inh 1.7.
Screening O=C1C(C=NCCN2CCOCC2)=C(O)c2ccccc21 returned SMARCA2 activ 1.3, Gli-Sufu antag -1.9, Jurkat NFkB inh -68.4, esBAF inh 51.4* and 697 NFkB inh -148.3.
COc1ccc(C(=O)COc2ccc(F)cc2)c(O)c1 was read as SMARCA2 activ 1.5, Gli-Sufu antag -14.0, Jurkat NFkB inh -72.5, esBAF inh 67.8* and 697 NFkB inh 6.5.
`CN(C)S(=O)(=O)c1ccc(C(=O)NCCOc2ccccc2)cc1` gave SMARCA2 activ 2.1, Gli-Sufu antag -51.2, Jurkat NFkB inh -73.1 and 697 NFkB inh -80.6.
For CO[C@@H]1CN(C)C(=O)c2cc(NC(=O)C3CC3)ccc2OC[C@@H](C)N(Cc2nccs2)C[C@H]1C the results were esBAF inh -4.4.
Cc1ccc(C2Nc3ccccc3-c3nc4ccccc4n32)o1 (stereo not drawn) was read as SMARCA2 activ 0.9, Gli-Sufu antag -55.5, Jurkat NFkB inh -32.6, esBAF inh 67.7* and 697 NFkB inh -87.3.
